Compounds without any hit were thinned out: in the full panel of roughly 83,000, 20% have a hit.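 Method: cells in 96-well plates; compound added at one concentration; 48 h incubation; percent growth measured; values under 10 scored active.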 Unmarked numbers belong to inactive results. The source made the active and inactive calls.

The subject of the experiment is NCI-H460 lung. The experiment can be described thus: NCI-60 one-dose screen, 48 h (100 = growth as untreated, 0 = no growth, -100 = all killed). The following applies: 10 µM unless noted.
Turning to `Cc1nn(-c2ccc(Cl)cc2)c(C)c1N=Nc1ccc2oc(=O)ccc2c1`, the growth is 64.9%. The value for `O=C(NCCNc1cc(-c2cn(-c3ccccc3)nc2-c2cccc(O)c2)ccn1)Nc1ccc(Cl)c(C(F)(F)F)c1` was 58.5%; that for `CN(c1ccc(Br)cc1)S(=O)(=O)c1ccc(-c2cnc(C3CC3)o2)cc1` was 16.8%. The value for `CC(C)C[C@H]1C(=O)O[C@H](C(C)C)C(=O)N(C)[C@@H](C(C)C)C(=O)O[C@H](C(C)C)C(=O)N(C)[C@@H](C(C)C)C(=O)O[C@H](C(C)C)C(=O)N1C` was 8.47% (active). Then `CCCC(=O)NC(c1cccnc1)c1cc(Cl)c2cccnc2c1O` (stereo unspecified), with 25.3%; and `Nc1nc(-c2cccc([N+](=O)[O-])c2)c(N=Nc2ccccc2[N+](=O)[O-])s1`, with 39.5%; and `C/C(=N\NC(=O)CSc1nc2sc3c(c2c(=O)n1-c1ccccc1)CCC(C)C3)c1ccc(Cl)cc1` (stereo unspecified), with 4.18% (active). `C#C[C@]1(O)CC[C@H]2[C@@H]3CC=C4c5sc(Nc6nc(C)cc(OC)n6)nc5CC[C@]4(C)[C@H]3CC[C@@]21C`: the growth was 21.9%. Then `CN1CCN(c2ccc(NC(=O)Nc3ccc4c(ccn4-c4cccc(C(N)=O)n4)c3)cc2C(F)(F)F)CC1`, with 87.2%. Take `COc1ccc(NS(=O)(=O)c2ccc(-c3cnc(C4CC4)o3)cc2)cc1Cl`: the growth is 18.3%. Consider `CC1OC(O[C@@H]2C(O)C(CO)OC(O[C@H]3COC(O[C@H]4CC[C@]5(C)[C@H]6CC[C@]78OC[C@@]9(CC[C@](C)(C=O)C[C@H]97)[C@H](O)C[C@@]8(C)[C@]6(C)CC[C@H]5C4(C)C)[C@@H](OC4OC(CO)[C@@H](O)[C@@H](O)[C@@H]4O)[C@@H]3O)[C@H]2OC2OC[C@@H](O)[C@@H](O)[C@@H]2O)[C@@H](O)[C@@H](O)[C@H]1O` (stereo partly specified), for which the growth was 74.1%.

As to `COc1ccc(-c2ccc3c4c(cccc24)C(=O)N(N2C(=O)c4cccc5cccc(c45)C2=O)C3=O)cc1`, the growth was 102%. `N#Cc1c(NC(=O)c2ccc(F)c(Cl)c2)sc2c1CCC(=O)C2`: the growth is 4.07% (active). Then `Nc1ccc(-c2nnc(SCc3ccc(O)c4ncccc34)o2)cc1`, with -46.8% (active). `IP(CCCCCCCCCCSc1n(Cc2ccc3ccccc3c2)c(-c2ccccc2)c(-c2ccccc2)[n+]1Cc1ccc2ccccc2c1)(c1ccccc1)(c1ccccc1)c1ccccc1`: the growth was -63.4% (active). The value for `Cc1cc(Cl)cc(NS(=O)(=O)c2ccc(-c3cnc(C4CC4)o3)cc2)c1` was 16.2%; that for `COc1cc(/C=N/n2cnc3oc(-c4ccccc4)cc3c2=N)cc(CN2CCCCC2)c1O` was -72.7% (active); that for `CCOC(=O)c1c(NC(=O)c2ccc(C(C)(C)C)cc2)sc2cc(OCCN3CCCCC3)ccc12` was 13.9%. Consider `NS(=O)(=O)Oc1ccc2nc(Nc3ccc(F)c(F)c3)ccc2c1`, for which the growth was 98.1%. As to `CC(=O)c1sc(Nc2cccc(Nc3nc(C)c(C)s3)c2)nc1C`, the growth is 45.6%.

For `CCCCCCNC(=O)Oc1ccc(/C(=C(\C)c2ccc(OC)cc2)c2ccc(OCCN(C)C)cc2)cc1`, the growth was 67.6%.

As for `Cc1cccc(NC(c2cc3cccc4ccc5cccc2c5c43)c2nnnn2C(C)(C)C)c1C` (stereo unspecified), the growth was 93.4%. Consider `CCOC(=O)c1c(NCC(=O)Nc2cccc([N+](=O)[O-])c2)sc2c1CCCC2`, for which the growth was -51.5% (active). As to `O=c1oc2ccc(-c3ccc(F)cc3F)cc2c(=O)n1-c1ccc(F)c(F)c1`, the growth was 2.7% (active). Then `Brc1cccc(/C=N/Nc2nc(N/N=C/c3cccc(Br)c3)nc(N3CCOCC3)n2)c1`, with 41.2%. The value for `N#C/C(=C\c1ccc2ccccc2c1)C(=O)Nc1sc2c(c1C#N)CCC2` was 104%.

The values above are taken from PubChem BioAssay (NCI).
